Results on 64 compounds are retold here after the antibiotic and cytotoxicity screens of Wong et al. (2023).

Screen size: about 39,000 compounds; about 3,300 (8.5%) were called active. Only a selection was taken, and actives are over-represented in it overall.

The experiment concerns HepG2. Kind of experiment: cytotoxicity call (relative viability < 0.9). The settings on record: 10 µM.
Turning to `Cc1ccc(Oc2nnc(-c3cccs3)c3ccccc23)cc1`, the cytotoxicity call is “inactive”. In the case of `C[C@H](CO)N1C[C@H](C)[C@@H](CN(C)Cc2ccccc2)OCCCC[C@H](C)Oc2ccc(NC(=O)Nc3cccc4ccccc34)cc2C1=O` it was “inactive”; in that of `CN(C)CC(=O)N[C@@H]1CC[C@@H](CCNS(=O)(=O)c2ccccc2)O[C@@H]1CO`, “active”; in that of `Cc1ccc(S(=O)(=O)Nc2ccc3c(c2)C(=O)N([C@@H](C)CO)C[C@@H](C)[C@H](CN(C)S(=O)(=O)c2cn(C)cn2)O3)cc1`, “inactive”. In the case of `C[C@H]1CN([C@@H](C)CO)C(=O)c2c(c3ccccc3n2C)-c2ccccc2CO[C@@H]1CN(C)Cc1ccc(Cl)c(Cl)c1` it was “inactive”; in that of `COc1ccc([Si](C)(C)[C@H]2[C@H](CCOC(=O)NCCCCCC(=O)NO)O[C@@]3(C(=O)N(Cc4ccccc4)c4ccc(I)cc43)[C@@H]2C)cc1`, “inactive”; in that of `Clc1ccc(CON=C(Cn2ccnc2)c2ccc(Cl)cc2Cl)c(Cl)c1.O=[N+]([O-])O`, “inactive”. Turning to `C[C@@H]1CN([C@@H](C)CO)C(=O)c2cc(NC(=O)Nc3ccc(F)cc3)ccc2O[C@H]1CN(C)Cc1ccc(-c2ccccc2)cc1`, the cytotoxicity call was “active”.

For `CC(C)NC(=O)N(C)C[C@@H]1Oc2ccc(NS(=O)(=O)c3ccc(F)cc3)cc2C(=O)N([C@H](C)CO)C[C@H]1C`, the cytotoxicity call is “inactive”. The value for `COc1ccccc1CN(C)C[C@@H]1OCc2ccccc2-c2c(n(C)c3ccccc23)C(=O)N([C@H](C)CO)C[C@H]1C` was “inactive”; that for `Cc1ccc(S(=O)(=O)Nc2ccc3c(c2)C(=O)N([C@H](C)CO)C[C@H](C)[C@H](CN(C)Cc2ccc(C(F)(F)F)cc2)OCCCC[C@@H](C)O3)cc1` was “active”; that for `C[C@H]1CN([C@@H](C)CO)C(=O)Cc2cc(NC(=O)c3ccncc3)ccc2O[C@@H]1CN(C)S(=O)(=O)c1cccs1` was “inactive”. The value for `C[C@H](CO)N1C[C@H](C)[C@@H](CN(C)CC2CCCCC2)Oc2ccc(NC(=O)Nc3ccccc3)cc2C1=O` was “inactive”; that for `C[C@@H]1CN([C@@H](C)CO)C(=O)c2cc(NC(=O)CCC(F)(F)F)ccc2O[C@H]1CN(C)Cc1ccc(Cl)c(Cl)c1` was “active”. Take `COc1ccc(C#Cc2ccc([C@H]3[C@H](CO)N4CCCCN(S(=O)(=O)c5cn(C)cn5)C[C@@H]34)cc2)cc1`: the cytotoxicity call was “inactive”. The value for `C[C@@H]1CN([C@@H](C)CO)S(=O)(=O)c2ccc(-c3ccncc3)cc2O[C@H]1CN(C)Cc1ccc(Oc2ccccc2)cc1` was “active”; that for `C[C@@H]1CCCCO[C@@H](CN(C)C(=O)Nc2ccccc2)[C@@H](C)CN([C@@H](C)CO)C(=O)c2cc(NC(=O)c3ccccc3)ccc2O1` was “inactive”; that for `COc1ccc(S(=O)(=O)Nc2cccc3c2O[C@H](CN(C)S(=O)(=O)c2ccccc2)[C@H](C)CN([C@@H](C)CO)C3=O)cc1` was “inactive”. `O=C(C[C@H]1CC[C@@H]2[C@H](COC[C@H](O)CN2C(=O)Nc2ccc(Cl)c(Cl)c2)O1)NCc1ccncc1`: the cytotoxicity call was “inactive”. `O=C(N1CCOCC1)[C@@]1(CCS(=O)(=O)c2ccccc2)COC(c2ccc(OCCCO)cc2)=N1`: the cytotoxicity call was “inactive”.

Take `O=C1O[C@@H](c2ccccc2)[C@@H](c2ccccc2)N2[C@@H](c3ccccc3OCCO)[C@]3(C(=O)Nc4ccc(C#CC5=CCCCC5)cc43)[C@@H](C(=O)O)[C@H]12`: the cytotoxicity call was “inactive”. In the case of `C[C@H](NC(=O)N(C)C[C@H]1OCc2ccccc2-c2c(n(C)c3ccccc23)C(=O)N([C@@H](C)CO)C[C@@H]1C)c1ccccc1`, the cytotoxicity call was “inactive”. On to `CC1(COc2ccc3c(c2)ncn3-c2ccc3cccc(N4CCC(N)CC4)c3n2)COC1`, for which the cytotoxicity call is “active”. In the case of `C[C@@H]1CCCCO[C@@H](CN(C)S(=O)(=O)c2ccc(Cl)cc2)[C@@H](C)CN([C@H](C)CO)C(=O)c2cc(NC(=O)c3ccccc3)ccc2O1` it was “inactive”. `Cc1noc(C)c1NC(=O)N(C)C[C@@H]1Oc2cc(C#CCN(C)C)ccc2S(=O)(=O)N([C@@H](C)CO)C[C@@H]1C`: the cytotoxicity call is “inactive”. In the case of `O[C@@H]1Cc2ccccc2[C@H]1O`, the cytotoxicity call is “inactive”.

For the compound `C[C@@H]1CN([C@@H](C)CO)C(=O)c2cc(NS(=O)(=O)c3ccc(F)cc3)ccc2O[C@@H](C)CCCCO[C@@H]1CN(C)CC1CCCCC1`, the cytotoxicity call was “inactive”.

In the case of `C[C@@H]1CN([C@H](C)CO)C(=O)c2cccc(NC(=O)Nc3ccc4c(c3)OCO4)c2O[C@H]1CN(C)Cc1ccc(Oc2ccccc2)cc1`, the cytotoxicity call was “active”.

`C[C@@H]1CCCCO[C@H](CN(C)S(=O)(=O)c2ccccc2)[C@H](C)CN([C@H](C)CO)C(=O)c2cc(NS(C)(=O)=O)ccc2O1`: the cytotoxicity call is “inactive”.

In the case of `C[C@@H]1CN([C@H](C)CO)C(=O)Cc2cc(N(C)C)ccc2O[C@H]1CN(C)S(=O)(=O)c1ccc(Cl)cc1`, the cytotoxicity call was “inactive”.

For `Oc1cc(O)cc(O)c1`, the cytotoxicity call was “inactive”. As to `S=C(Nc1ccccc1)Nc1ccc2c(c1)oc1ccccc12`, the cytotoxicity call is “inactive”. In the case of `C[C@@H]1CN([C@H](C)CO)C(=O)c2cc(NS(=O)(=O)c3ccccc3)ccc2O[C@@H](C)CCCCO[C@H]1CN(C)Cc1ccc(Cl)c(Cl)c1` it was “inactive”; in that of `C[C@@H]1CCCCO[C@@H](CN(C)C(=O)Nc2cccc3ccccc23)[C@@H](C)CN([C@H](C)CO)C(=O)c2cc(NC(=O)C3CCCCC3)ccc2O1`, “inactive”; in that of `C[C@H](CO)N1C[C@H](C)[C@H](CN(C)C(=O)C2CCCCC2)OCCCC[C@H](C)Oc2ccc(NC(=O)c3ccccc3)cc2C1=O`, “inactive”. Regarding `CNS(=O)(=O)c1ccc(C)cc1`, the cytotoxicity call was “inactive”. The value for `O=C(/C=C/c1ccc(O)c(O)c1)O[C@@H]1C[C@](O)(C(=O)O)C[C@@H](O)[C@H]1O` was “inactive”; that for `CCc1nc2ccc(C(=O)Nc3cccc(OCC(=O)N(C)C)c3)cn2c1N(C)Cc1cc2ccccc2s1` was “inactive”; that for `O=C(C[C@H]1C=C[C@H](NC(=O)CN2CCOCC2)[C@@H](CO)O1)NCCc1ccccc1` was “inactive”. On to `CNC(=O)CN(C#N)c1nc(C)cc(C)n1`, for which the cytotoxicity call is “inactive”.

As for `COc1ccc([Si](C)(C)[C@H]2[C@H](CC(=O)N(CCO)Cc3ccccc3)O[C@@]3(C(=O)N(Cc4ccc(N5C(=O)c6cccc7cccc5c67)cc4)c4ccccc43)[C@@H]2C)cc1`, the cytotoxicity call is “active”. On to `Cc1cc(C)c(-c2ccc(NC(=O)[C@H](Cc3ccc(C(=O)NCCS(=O)(=O)O)cc3)c3ccc(-c4ccc(C(C)(C)C)cc4)cc3)cc2)c(C)c1`, for which the cytotoxicity call is “active”. `N#CCSc1n[nH]c(=O)[nH]c1=O`: the cytotoxicity call is “inactive”. In the case of `C[C@@H]1CN([C@@H](C)CO)S(=O)(=O)c2ccc(-c3cncnc3)cc2O[C@@H]1CN(C)C(=O)c1ccc2c(c1)OCO2` it was “inactive”; in that of `C[C@H](CO)N1C[C@H](C)[C@@H](CN(C)C(=O)c2ccccn2)Oc2cc(Br)ccc2S1(=O)=O`, “inactive”.

With `CCCN1C(C)=C(C(=O)OC)[C@@H](c2cccc([N+](=O)[O-])c2)C(C(=O)ON2CCC(c3ccccc3)(c3ccccc3)CC2)=C1C`, the cytotoxicity call is “active”. With `Cc1ccc(-c2ccc(OC(=O)c3ccccc3F)cc2)cc1`, the cytotoxicity call is “inactive”. On to `C[C@@H]1CCCCO[C@H](CN(C)C(=O)Cc2ccccc2)[C@@H](C)CN([C@H](C)CO)C(=O)c2cc(NS(=O)(=O)c3ccc(Cl)cc3)ccc2O1`, for which the cytotoxicity call is “inactive”. The value for `C[C@@H]1CN([C@@H](C)CO)S(=O)(=O)c2ccc(C#CC(C)(C)O)cc2O[C@H]1CN(C)C(=O)C1CCCCC1` was “inactive”.

On to `CC(C)CNC(=O)C(=O)NCc1ccccn1`, for which the cytotoxicity call is “inactive”.

For the compound `COC(=O)c1c(CC[C@@H](CO)NC(=O)N[C@H](Cn2cc(C3(O)CCCCC3)nn2)C(C)C)oc(C(C)=O)c1C(=O)OC`, the cytotoxicity call is “inactive”. In the case of `COC(=O)CCCCCNc1n[nH]c(=O)[nH]c1=O` it was “inactive”; in that of `COc1ccc(S(=O)(=O)Nc2ccc3c(c2)C(=O)N([C@@H](C)CO)C[C@H](C)[C@H](CN(C)C(=O)NC(C)C)O3)cc1`, “inactive”.

Consider `C=CC(C1=CC(=O)C(OC)=CC1=O)c1ccc(O)cc1` (centres undefined), for which the cytotoxicity call is “active”.

For the compound `Nc1ncnc2c1ncn2[C@H]1O[C@@H](CO)[C@H](O)[C@@H]1S`, the cytotoxicity call is “inactive”. With `C[C@@H]1CN([C@@H](C)CO)C(=O)c2cc(NC(=O)CCCN(C)C)ccc2O[C@@H](C)CCCCO[C@@H]1CN(C)S(=O)(=O)c1cn(C)cn1`, the cytotoxicity call was “inactive”. For the compound `COc1ccc2c3c(n(c2c1)C)[C@H](CO)N(C[C@]13CCN(CC1)S(=O)(=O)c1ccccc1)C(=O)c1cccnc1`, the cytotoxicity call is “inactive”. The value for `C[C@@H]1CN([C@@H](C)CO)C(=O)c2cc(NC(=O)Nc3ccc(C(F)(F)F)cc3)ccc2O[C@@H]1CN(C)C(=O)Nc1cccc2ccccc12` was “inactive”. With `C[C@@H]1CCCCO[C@@H](CN(C)C(=O)Nc2cccc3ccccc23)[C@H](C)CN([C@@H](C)CO)C(=O)c2cc(NS(=O)(=O)c3ccccc3)ccc2O1`, the cytotoxicity call is “inactive”.

Regarding `NCC(O)c1ccc(O)c(O)c1.O=C(O)C(O)C(O)C(=O)O` (centres undefined), the cytotoxicity call was “active”. As for `C[C@H](CO)N1C[C@H](C)[C@H](CN(C)CC2CC2)OCCCC[C@H](C)Oc2ccc(NC(=O)Nc3ccc(C(F)(F)F)cc3)cc2C1=O`, the cytotoxicity call is “active”. Regarding `C[C@H](CO)N1C[C@H](C)[C@H](CN(C)S(=O)(=O)c2cn(C)cn2)Oc2c(NS(=O)(=O)c3cn(C)cn3)cccc2C1=O`, the cytotoxicity call was “inactive”.

Consider `COc1ccc(S(=O)(=O)N(C)C[C@H]2Oc3ccc(NC(=O)CCC(F)(F)F)cc3CC(=O)N([C@H](C)CO)C[C@H]2C)cc1`, for which the cytotoxicity call was “inactive”. For `Cc1noc(C)c1NC(=O)Nc1ccc2c(c1)C(=O)N([C@H](C)CO)C[C@H](C)[C@H](CN(C)Cc1ccc(C(F)(F)F)cc1)O2`, the cytotoxicity call is “inactive”.
